Source: PubChem BioAssay
Only some compounds are listed: those with a hit (about 3.6% of all), similar ones and a draw of the others.
TRHR enhancer = TRH receptor (human) allosteric enhancement; TRHR cells, fluo-8 calcium fluorescence, EC20 TRH enhancement; enhancement, % at 2 µM; P34981; 0.66% of 360,000 active; AID 493056; in the data active = enhancement above about 30%; note: 0% is about no effect
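TRHR-expressing cells loaded with fluo-8 calcium dye were read kinetically (ex 480/em 530) during compound addition, then stimulated with an EC20 of TRH (10 nM final). Enhancement of the Gq-mediated intracellular calcium response was scored.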
D1 ag = human D1 receptor agonism | HEK293 T-REx D1 cells, calcium flux, agonist mode | AID 504660 | 1% of 360,000 active | P21728 | activation, % at 2 µM; note: 0% is about no effect
Target sequence (P21728 whole entry, looked up): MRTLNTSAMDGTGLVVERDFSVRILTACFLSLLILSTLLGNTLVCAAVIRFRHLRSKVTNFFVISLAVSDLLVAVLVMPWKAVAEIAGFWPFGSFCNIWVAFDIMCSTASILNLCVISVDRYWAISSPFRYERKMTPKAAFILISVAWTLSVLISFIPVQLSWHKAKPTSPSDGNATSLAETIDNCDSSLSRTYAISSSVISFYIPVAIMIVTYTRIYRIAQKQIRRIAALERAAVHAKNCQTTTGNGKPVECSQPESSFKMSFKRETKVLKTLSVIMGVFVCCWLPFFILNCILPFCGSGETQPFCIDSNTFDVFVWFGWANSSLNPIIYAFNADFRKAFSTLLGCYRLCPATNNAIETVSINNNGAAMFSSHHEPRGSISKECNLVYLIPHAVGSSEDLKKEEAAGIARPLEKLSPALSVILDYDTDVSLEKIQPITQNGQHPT
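Inducible HEK293 T-REx D1 cells, force-coupled to calcium signalling, were plated at 4000 cells/well with tetracycline and held overnight at 30 C. After no-wash calcium dye loading, compound-evoked calcium rise over 180 s flagged agonists.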
D1 PAM = enhances dopamine response at the human D1 receptor. HEK293 TREx D1 cells, calcium flux, dopamine EC20 potentiation. 0.036% of 360,000 active. potentiation, % at 10 µM; in the data active = potentiation above about 30%; note: 0% is about no effect
LDHA inh = blocks human lactate dehydrogenase A; P00338; purified LDHA, NADH/diaphorase-resazurin fluorescence; stronger effect = lower value; activity change, % (values are at about 110 or 230 µM); 0.15% of 480,000 active; AID 1347041; in the data active = activity change below about -30%;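 note: plate controls were DMSO wells for no effect and wells without enzyme for full effect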
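Enzyme activity of human lactate dehydrogenase 5 (2 nM; 0.06 mM NADH, 0.2 mM pyruvate, 5 min, RT) is measured via a resazurin/diaphorase fluorescence readout of residual NADH.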
TRHR agonist = TRH receptor (human) agonism; TRHR cells, calcium flux fluo-8, FDSS agonist mode; activation, % at 2 µM; 0.18% of 360,000 active; P34981; note: 0% is about no effect
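Fluo-8-loaded TRHR cells; 10 s baseline, compound added, kinetic Ca2+ fluorescence read 1/s, agonist mode.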
D1 antag = antagonists of human D1 dopamine receptor. 3.2% of 360,000 active. activity change, negative = inhibition, % at 10 µM. AID 504652. HEK293 TREx D1 cells, calcium flux, dopamine EC80; stronger effect = lower value. P21728; in the data active = activity change below about -30%; note: % is set by controls: 0 for no effect and ±100 for the full control effect
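Calcium flux readout: force-coupled, inducible Hek293 Trex D1 line, cells induced overnight at 30 C with tetracycline, dye-loaded 30–90 min at RT. Antagonism scored against EC80 dopamine challenge given 180 s after compound.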
* hit, by the source's call. Cut-off read from the data, not from the text of the source, unless noted: active = activation above about 30%; inactive = the rest.

O=c1oc2ccc3ccccc3c2cc1-c1nnc(-c2ccccc2)o1 was read as TRHR enhancer -10.4, D1 ag 5.2, D1 PAM -4.0, LDHA inh -3.0, TRHR agonist 0.4 and D1 antag 3.9.
`COC(=O)CCC(=O)N1CCC(CCC(=O)NCc2ccc(F)cc2)CC1` gave TRHR enhancer -1.6, D1 ag 4.3, D1 PAM -3.0, LDHA inh -10.3, TRHR agonist -0.4 and D1 antag 5.8.
Cc1ccc(Cl)cc1N1CCN(c2ncnc3onc(-c4ccc(F)cc4)c23)CC1 was read as TRHR enhancer -5.2, D1 ag 0.6, D1 PAM -6.5, LDHA inh -1.1, TRHR agonist 2.7 and D1 antag -35.8*.
For COc1ccccc1NC(=O)c1cc(=O)c2cc(C)ccc2o1 the results were LDHA inh 0.9.
CC(C)CNC(=S)N1CCC(c2nc(-c3ccc(F)cc3)no2)CC1 was read as TRHR enhancer -6.4, D1 ag 19.4, D1 PAM -7.8, LDHA inh 1.7, TRHR agonist -0.2 and D1 antag -34.5*.
COc1ccccc1NC(=S)NCc1ccccc1Cl was read as TRHR enhancer 37.2*, D1 ag -2.2, D1 PAM -5.5, LDHA inh -7.5, TRHR agonist -0.3 and D1 antag -11.3.
For Cc1ccsc1C1C(C#N)=C(N)N(N(C)C)C2=C1C(=O)CCC2 (stereo unspecified) the results were TRHR enhancer 5.4, D1 ag 7.4, D1 PAM -2.3, LDHA inh -1.0, TRHR agonist 0.1 and D1 antag -35.4*.
CCN(CC)CCCNCC(=O)Nc1cc(C)on1 was read as TRHR enhancer -0.1, D1 ag -1.4, D1 PAM -2.4, LDHA inh -30.2*, TRHR agonist -0.1 and D1 antag 7.6.
CCCCn1cnc2c(c(CC#N)nn2-c2ccccc2)c1=N was read as LDHA inh -3.8.
`O=C(Nc1ccc2ncccc2c1)Nc1ccc2ncccc2c1` gave TRHR enhancer 14.4, D1 ag 1.1, D1 PAM -7.4, LDHA inh -0.7, TRHR agonist 0.5 and D1 antag -35.6*.
C=CCc1c(C)nc(Nc2nc(C)c3cc(C)cc(C)c3n2)[nH]c1=O was read as LDHA inh 2.2.
`CC(NC(=O)Nc1ccc(Cl)c(Cl)c1)C(c1ccccc1)N1CCOCC1` (stereo unspecified) gave TRHR enhancer 9.0, D1 ag 157.9*, D1 PAM 9.3, LDHA inh 1.3, TRHR agonist -2.2 and D1 antag 40.9.
For OCC1OC(n2cnc3c(NO)ncnc32)C(O)C1O (stereo unspecified) the results were LDHA inh 8.2.
For Cc1c(C=O)c(C=O)c(C)n1-c1ccc(F)cc1 the results were LDHA inh -6.7.
CCCCCOC(=O)NCC(O)c1ccccc1 (stereo unspecified) was read as TRHR enhancer -1.2, D1 ag 6.8, D1 PAM -2.9, LDHA inh -5.8, TRHR agonist -0.3 and D1 antag -33.5*.
For Cc1ccc(C(C)C)cc1OCC(=O)NC1=NCCS1 the results were LDHA inh 0.5.
`COc1ccccc1N1CCN(Cc2ccc(-c3ccccc3[N+](=O)[O-])o2)CC1` gave TRHR enhancer -3.0, D1 ag 2.0, D1 PAM -8.6, LDHA inh 4.6, TRHR agonist -0.5 and D1 antag -73.9*.
